Records with an inconclusive call do not appear. Values without a mark were called inactive. The source made the active and inactive calls. Unless noted, calls follow the shape of the dose curve; as a rule, active = well fitted curve in the direction sought with a large enough effect in the repeat runs; inconclusive = weak or mixed curves; inactive = no such curve, though single readings can be large; an effect the other way counts as inactive or inconclusive.

The nature of assay [1]: qHTS assay to identify aromatase inhibitors - cell viability counter screen (AID 743084).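 Also: cells stimulated with testosterone during compound exposure; nearly all actives have a fitted effect of over 55% in size.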 For orientation: In qHTS, concentration-response curves come from the screen itself.
The target in assay [2] is Aryl hydrocarbon receptor (Homo sapiens) (UniProt P35869). Put plainly: qHTS assay to identify small molecule that activate the aryl hydrocarbon receptor (AhR) signaling pathway (AID 743085). Also: nearly all actives have a fitted effect of over 15% in size. Also: potency is read from the fitted curve at half-maximal effect.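 As to activation: HG2L7.5c1 human HepG2 liver cells with stably integrated DRE-driven firefly reporter; series mostly up to about 70 µM.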 The procedure, abridged: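 HepG2 cells (HG2L7.5c1) stably carrying a firefly luciferase reporter driven by 20 dioxin responsive elements were exposed to compound for 24 h at 37C after a 5 h settling period; luminescence rise (ONE-Glo) indicated activation.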
Chain of Aryl hydrocarbon receptor (Homo sapiens) (P35869 whole entry, looked up): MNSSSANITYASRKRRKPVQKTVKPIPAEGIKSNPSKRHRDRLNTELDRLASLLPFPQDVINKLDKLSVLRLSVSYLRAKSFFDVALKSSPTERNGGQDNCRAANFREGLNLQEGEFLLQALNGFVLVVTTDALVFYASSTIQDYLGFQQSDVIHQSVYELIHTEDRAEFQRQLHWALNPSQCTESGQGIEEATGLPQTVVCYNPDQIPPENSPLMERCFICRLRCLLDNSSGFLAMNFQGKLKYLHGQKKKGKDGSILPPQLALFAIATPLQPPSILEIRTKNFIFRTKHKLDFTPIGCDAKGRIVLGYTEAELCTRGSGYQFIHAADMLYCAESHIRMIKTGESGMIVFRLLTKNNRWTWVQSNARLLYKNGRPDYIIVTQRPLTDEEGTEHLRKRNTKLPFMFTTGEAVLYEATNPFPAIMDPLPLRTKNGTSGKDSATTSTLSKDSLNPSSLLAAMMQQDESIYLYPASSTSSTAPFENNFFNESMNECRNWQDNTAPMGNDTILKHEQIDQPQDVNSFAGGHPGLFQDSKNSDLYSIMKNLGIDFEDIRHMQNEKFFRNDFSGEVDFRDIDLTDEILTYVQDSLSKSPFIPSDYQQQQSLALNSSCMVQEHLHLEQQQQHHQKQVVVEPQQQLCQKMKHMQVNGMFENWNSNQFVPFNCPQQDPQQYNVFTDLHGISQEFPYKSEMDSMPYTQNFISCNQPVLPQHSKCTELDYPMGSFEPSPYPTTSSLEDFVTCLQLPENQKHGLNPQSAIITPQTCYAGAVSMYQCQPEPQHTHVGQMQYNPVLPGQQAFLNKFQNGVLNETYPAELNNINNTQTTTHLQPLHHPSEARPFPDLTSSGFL

A short description of assay [3]: qHTS assay to identify small molecule that activate the aryl hydrocarbon receptor (AhR) signaling pathway - cell viability counter screen (AID 743086).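 Also: HepG2 liver cells carrying the AhR DRE luciferase reporter; series mostly up to about 70 µM; nearly all actives have a fitted effect of over 45% in size.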 The procedure, abridged:
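HepG2-AhR-luc (HG2L7.5c1) cells, 4000/well, treated 24 h at 37 C with compound; viability measured as CellTiter-Fluor fluorescence after 30 min in the same wells as the luciferase read.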

The target in assay [4] is Peroxisome proliferator-activated receptor gamma (Homo sapiens) (UniProt P37231). Put plainly: qHTS assay to identify small molecule agonists of the peroxisome proliferator-activated receptor gamma (PPARg) signaling pathway (AID 743094; active = well fitted activation curve with a large enough effect in the signal ratio in the repeat runs, not every such curve was filed as active; the % refers to the signal ratio). The procedure, abridged: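 Stably transfected HEK293H cells (GeneBLAzer PPARg UAS-bla) were incubated with test substances for 17 h at 37C after a 5 h pre-incubation; beta-lactamase activity was then detected by FRET substrate fluorescence.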
Chain of Peroxisome proliferator-activated receptor gamma (Homo sapiens) (P37231 whole entry, looked up): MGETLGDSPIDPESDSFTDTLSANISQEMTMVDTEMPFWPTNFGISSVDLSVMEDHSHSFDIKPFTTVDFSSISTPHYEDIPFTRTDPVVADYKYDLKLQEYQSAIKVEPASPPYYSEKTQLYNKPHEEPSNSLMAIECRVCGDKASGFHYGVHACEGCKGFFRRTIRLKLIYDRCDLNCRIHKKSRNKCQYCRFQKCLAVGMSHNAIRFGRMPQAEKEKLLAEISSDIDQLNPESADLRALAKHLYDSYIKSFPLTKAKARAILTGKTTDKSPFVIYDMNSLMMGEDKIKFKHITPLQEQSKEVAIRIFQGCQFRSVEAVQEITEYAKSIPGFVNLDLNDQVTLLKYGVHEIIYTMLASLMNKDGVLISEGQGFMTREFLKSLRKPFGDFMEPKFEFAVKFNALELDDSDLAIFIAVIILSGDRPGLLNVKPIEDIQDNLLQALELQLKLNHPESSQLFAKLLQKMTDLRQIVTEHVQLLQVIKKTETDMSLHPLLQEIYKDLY

Assay [5] has the same target. Nature of the assay: qHTS assay to identify small molecule antagonists of the peroxisome proliferator-activated receptor gamma (PPARg) signaling pathway (AID 743191; calls by dose curve; also: series mostly up to about 63 µM; nearly all actives have a fitted effect of over 30% in size). The procedure, abridged: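 GeneBLAzer PPARg UAS-bla HEK293H cells, 5 h post-plating, exposed to compounds 17 h at 37C. LiveBLAzer B/G FRET substrate added for 1 h at room temperature; beta-lactamase reporter read by fluorescence intensity.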

Assay [6] can be described thus: qHTS assay to identify small molecule antagonists of the peroxisome proliferator-activated receptor gamma (PPARg) signaling pathway - cell viability counter screen (AID 743194). Also: nearly all actives have a fitted effect of over 55% in size. The procedure, abridged:
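Cytotoxicity counter screen in PPARg-bla HEK293H cells, same wells as reporter assay. Compounds plus 50 nM rosiglitazone (final) for 17 h at 37 C, then viability read by CellTiter-Glo luminescence.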

Assay [7] is described as follows: qHTS assay for small molecule agonists of the antioxidant response element (ARE) signaling pathway (AID 743202; active = well fitted activation curve with a large enough effect in the signal ratio in the repeat runs, not every such curve was filed as active; the % refers to the signal ratio; also: potency is read from the fitted curve at half-maximal effect). The procedure, abridged:
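Agonist mode reporter screen: HepG2 cells with ARE-controlled beta-lactamase are incubated with test compounds for 16 h at 37 C, and beta-lactamase activity is measured as fluorescence of cleaved B/G FRET substrate.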

Assay [8] in a line: qHTS assay for small molecule agonists of the antioxidant response element (ARE) signaling pathway - cell viability counter screen (AID 743203; calls by dose curve; also: nearly all actives have a fitted effect of over 55% in size). The procedure, abridged: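 Cells (ARE-bla HepG2, 2,000/well) receive DMSO-dissolved compounds after a 5 hrs rest. Plates incubate 16 hrs at 37C/5% CO2. CellTiter-Glo luminescence is then recorded after 30 min at room temperature.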
Assay [9] in a line: qHTS assay for small molecule activators of the heat shock response signaling pathway - cell viability counter screen (AID 743209). Also: nearly all actives have a fitted effect of over 50% in size. The procedure, abridged:
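Quantitative HTS format, Tox21 10K library. HeLa cells carrying an HSE-driven beta-lactamase reporter were treated 5 h at 37 C, then assessed for viability by CellTiter-Glo luminescence.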

Assay [10] is described as follows: qHTS assay for small molecule activators of the heat shock response signaling pathway (AID 743210; active = well fitted activation curve with a large enough effect in the signal ratio in the repeat runs, with a control signal flat, not every such curve was filed as active; the % refers to the signal ratio;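 also: HeLa cells with beta-lactamase reporter driven by heat shock elements; series mostly up to about 63 µM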). The procedure, abridged:
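Quantitative high-throughput format using an engineered HeLa line in which heat shock response elements drive beta-lactamase; after 5 h with compound, cells received a B/G FRET substrate and fluorescence was read.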

Assay [11] is described as follows: qHTS assay to identify small molecule agonists of the peroxisome proliferator-activated receptor delta (PPARd) signaling pathway - cell viability counter screen (AID 743211). Also: nearly all actives have a fitted effect of over 55% in size. The procedure, abridged: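 PPARd-bla HEK293H cells (UAS-beta-lactamase reporter) were treated with compounds for 17 h at 37 C. Viability was then read in the same wells by CellTiter-Glo luminescence after 30 min at room temperature.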

Assay [12] has as its target Peroxisome proliferator-activated receptor delta (Homo sapiens) (UniProt Q03181). Nature of the assay: qHTS assay to identify small molecule agonists of the peroxisome proliferator-activated receptor delta (PPARd) signaling pathway (AID 743212; calls by dose curve). The procedure, abridged:
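Quantitative high-throughput agonist screen in a HEK293H beta-lactamase reporter line under UAS control. Compounds in DMSO, at 37 C. Fluorescence read after 2 h with FRET substrate at room temperature.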

For assay [13] the target is unchanged. Put plainly: qHTS assay to identify small molecule antagonists of the peroxisome proliferator-activated receptor delta (PPARd) signaling pathway (AID 743215; active = well fitted inhibition curve with a large enough effect in the signal ratio in the repeat runs, not every such curve was filed as active; the % refers to the signal ratio;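 also: cells stimulated with agonist L165041 at 300 nM final during compound exposure; series mostly up to about 62 µM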). The procedure, abridged:
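Antagonist-mode beta-lactamase reporter screen: HEK293H cells with UAS-bla under PPARd control, stimulated by 300 nM L165041 (final) alongside test compound for 17 h at 37 C, then FRET fluorescence after 2 h substrate incubation.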

A short description of assay [14]: qHTS assay to identify small molecule agonists of the farnesoid-X-receptor (FXR) signaling pathway - cell viability counter screen (AID 743218). Also: nearly all actives have a fitted effect of over 45% in size. The procedure, abridged:
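In GeneBLAzer FXR-UAS-bla HEK 293T cells, compounds act for 16 h at 37 C. Cell viability is then scored in the reporter wells by CellTiter-Glo, 30 min at RT, luminescence.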

The target in assay [15] is Vitamin D3 receptor (Homo sapiens) (UniProt P11473). Nature of the assay: qHTS assay to identify small molecule agonists of the vitamin D receptor (VDR) signaling pathway (AID 743222; calls by dose curve). The procedure, abridged: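 Agonist activity measured in VDR-bla reporter cells. Exposure 16 h, 37C, 5% CO2; detection by B/G FRET substrate, 2 h RT.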
Chain of Vitamin D3 receptor (Homo sapiens) (P11473 whole entry, looked up): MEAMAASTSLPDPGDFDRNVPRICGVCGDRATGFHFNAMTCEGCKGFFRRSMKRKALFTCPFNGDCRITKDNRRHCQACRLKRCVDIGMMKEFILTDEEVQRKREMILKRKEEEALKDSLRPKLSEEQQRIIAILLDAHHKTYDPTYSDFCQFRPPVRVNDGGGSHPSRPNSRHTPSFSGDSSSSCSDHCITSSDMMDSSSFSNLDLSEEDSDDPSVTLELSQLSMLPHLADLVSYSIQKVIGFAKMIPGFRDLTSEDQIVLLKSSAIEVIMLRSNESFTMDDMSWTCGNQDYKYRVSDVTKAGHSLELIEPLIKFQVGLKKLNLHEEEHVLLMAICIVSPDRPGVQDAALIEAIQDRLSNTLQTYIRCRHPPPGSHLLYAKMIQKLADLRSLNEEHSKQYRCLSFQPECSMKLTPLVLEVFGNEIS
The target in assay [16] is Bile acid receptor (Homo sapiens) (UniProt Q96RI1). Nature of the assay: qHTS assay to identify small molecule antagonists of the farnesoid-X-receptor (FXR) signaling pathway (AID 743217; active = well fitted inhibition curve with a large enough effect in the signal ratio in the repeat runs, not every such curve was filed as active; the % refers to the signal ratio). The procedure, abridged: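 Beta-lactamase reporter under UAS control in HEK 293T cells; compound exposure 16 h at 37 °C in the presence of chenodeoxycholic acid (50 uM final); signal from B/G FRET substrate after 2 h at room temperature.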
Chain of Bile acid receptor (Homo sapiens) (Q96RI1 whole entry, looked up): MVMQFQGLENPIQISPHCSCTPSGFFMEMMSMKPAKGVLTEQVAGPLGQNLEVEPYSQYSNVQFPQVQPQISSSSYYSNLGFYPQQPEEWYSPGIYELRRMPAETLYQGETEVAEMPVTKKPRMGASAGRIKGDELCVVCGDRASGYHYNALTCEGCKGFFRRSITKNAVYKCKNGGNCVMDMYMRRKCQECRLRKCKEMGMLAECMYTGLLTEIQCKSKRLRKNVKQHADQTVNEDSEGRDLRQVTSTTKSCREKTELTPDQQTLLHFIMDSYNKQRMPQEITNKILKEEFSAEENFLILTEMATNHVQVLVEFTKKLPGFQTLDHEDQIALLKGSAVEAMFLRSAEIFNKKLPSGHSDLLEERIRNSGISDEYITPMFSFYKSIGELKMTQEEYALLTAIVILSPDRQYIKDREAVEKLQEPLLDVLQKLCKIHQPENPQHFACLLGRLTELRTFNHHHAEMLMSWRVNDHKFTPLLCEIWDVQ

Assay [17] can be described thus: qHTS assay to identify small molecule antagonists of the farnesoid-X-receptor (FXR) signaling pathway - cell viability counter screen (AID 743221; active = well fitted cell-killing curve with a large enough effect in the repeat runs, not every such curve was filed as active; also: nearly all actives have a fitted effect of over 50% in size). The procedure, abridged: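 FXR-UAS-bla HEK 293T cells were treated with test compounds plus chenodeoxycholic acid (50 uM final) for 16 h at 37 C. Cell viability in the same wells was then read as CellTiter-Glo luminescence after 30 min at room temperature.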

Assay [18] is described as follows: qHTS assay to identify small molecule antagonists of the peroxisome proliferator-activated receptor delta (PPARd) signaling pathway - cell viability counter screen (AID 743213). Also: nearly all actives have a fitted effect of over 50% in size. The procedure, abridged:
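CellTiter-Glo was added to PPARd-bla HEK293H wells following 17 h compound treatment in the presence of 300 nM L165041. Luminescence was recorded after 30 min at room temperature.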

The target in assay [19] is Bile acid receptor (Homo sapiens) (UniProt Q96RI1). Nature of the assay: qHTS assay to identify small molecule agonists of the farnesoid-X-receptor (FXR) signaling pathway (AID 743220; active = well fitted activation curve with a large enough effect in the signal ratio in the repeat runs, not every such curve was filed as active; the % refers to the signal ratio). The procedure, abridged:
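Beta-lactamase reporter under UAS control in GeneBLAzer FXR HEK 293T cells (5000/well) measured with LiveBLAzer FRET substrate after 2 h at room temperature. Compound exposure lasted 16 h at 37C.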

For assay [20], the target named is Vitamin D3 receptor (Homo sapiens) (UniProt P11473). Nature of the assay: qHTS assay to identify small molecule antagonists of the vitamin D receptor (VDR) signaling pathway (AID 743223; active = well fitted inhibition curve with a large enough effect in the signal ratio in the repeat runs, not every such curve was filed as active; the % refers to the signal ratio). The procedure, abridged: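 VDR-bla cells were plated, incubated 4 h at 37C, then given compound and 1alpha,25-dihydroxyvitamin D3 (3 nM final). After 16 h at 37C, LiveBLAzer B/G FRET substrate was added for 2 h at room temperature and fluorescence read.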
% is scaled to controls: 0 for no effect and ±100 for the full control effect.

Chain of Peroxisome proliferator-activated receptor delta (Homo sapiens) (Q03181 whole entry, looked up): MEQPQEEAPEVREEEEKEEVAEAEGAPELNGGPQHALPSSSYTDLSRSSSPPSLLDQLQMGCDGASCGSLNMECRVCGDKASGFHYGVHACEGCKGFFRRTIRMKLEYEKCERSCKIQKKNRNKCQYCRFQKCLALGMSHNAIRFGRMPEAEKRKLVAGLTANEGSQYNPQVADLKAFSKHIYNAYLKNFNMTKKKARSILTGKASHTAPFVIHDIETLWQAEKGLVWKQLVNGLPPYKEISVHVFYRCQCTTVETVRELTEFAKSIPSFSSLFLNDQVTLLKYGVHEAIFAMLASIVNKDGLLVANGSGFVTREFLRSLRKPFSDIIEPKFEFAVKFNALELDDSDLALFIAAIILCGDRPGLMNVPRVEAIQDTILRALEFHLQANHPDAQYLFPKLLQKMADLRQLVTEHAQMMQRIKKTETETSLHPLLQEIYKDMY

For the molecule `Cc1cc(C(=O)O)ccc1[N+](=O)[O-]`, the Potency entry in assay [1], in assay [2], in assay [3], in assay [4], in assay [5] and in assay [6] was “inactive” each time. Further, the Potency result in assay [7], in assay [8], in assay [9], in assay [10], in assay [11] and in assay [12] was “inactive” throughout. For the same molecule, the Potency entry in [13], in assay [14] and in [15] was “inactive” in each case.

As for `CCOCC(O)COc1ccc(NC(=O)CC[S+](C)C)cc1` (centres undefined), the Potency entry in assay [1], in assay [3], in assay [4], in assay [5], in [6] and in [7] was “inactive” in each case. Besides, the Potency result in assay [8], in assay [9], in assay [11], in assay [12], in assay [13] and in assay [16] was “inactive” each time. Besides, the Potency entry in assay [14], in assay [17] and in [15] was “inactive” in each case. For the same molecule, the Potency in assay [2] was 5.31 µM (active).

`CCCCCCCCO[C@@H]1O[C@H](CO)[C@@H](O)[C@H](O)[C@H]1O`: the Potency entry in assay [1], in [2], in [3], in assay [4], in [5] and in [6] was “inactive” each time. Also, the Potency entry in assay [7], in [8], in [9], in assay [10], in [11] and in assay [18] was “inactive” each time. In addition, the Potency entry in assay [14], in [19], in [17] and in assay [15] was “inactive” throughout.

With `NC(N)=NCCC[C@H](N)C(=O)O`, the Potency entry in [1], in [2], in [3] and in assay [4] was “inactive” each time. Besides, the ratio activity, negative = inhibition in assay [5] is 0.163% [at 5.95 µM]; in [13], -1.1% [at 6.26 µM]. In addition, the activity change, negative = cytotoxicity in [6] was 5.54% [at 5.95 µM]; in [9] it was 4.58% [at 5.95 µM]; in [11], 1.87% [at 5.95 µM]; in assay [17] it was -8.21% [at 5.95 µM]. For the same molecule, the activation was 0.601% [at 8.36 µM] in [7], 0.502% [at 5.95 µM] in assay [10], 0.522% [at 5.95 µM] in [12] and 9.36% [at 6.01 µM] in assay [15]. Moreover, the viability change, negative = cytotoxic in assay [8] is 9.06% [at 8.36 µM]; in [18] it was 2.08% [at 6.26 µM]; in assay [14], -2.05% [at 5.95 µM]. The activity change, negative = inhibition in [20] is 2.1% [at 6.95 µM].

For the molecule `O=C(O)c1ccc(S(=O)(=O)O)cc1C(=O)O`, the Potency result in assay [1], in [2], in assay [3], in [4], in assay [5] and in [6] was “inactive” each time. Also, the Potency entry in assay [7], in assay [8], in assay [9], in assay [11], in assay [12] and in assay [18] was “inactive” each time. Also, the Potency entry in [13], in [17] and in [15] was “inactive” each time.

Consider `COC(C)OC`, for which the Potency entry in [1], in assay [2], in assay [3], in assay [4], in [5] and in assay [6] was “inactive” in each case. The Potency result in [7], in [8], in [9], in [11], in assay [12] and in assay [18] was “inactive” each time. Besides, the Potency result in assay [13], in [14], in assay [17] and in [15] was “inactive” each time.

On to `C#CCN(C)CCCOc1ccc(Cl)cc1Cl`, for which the Potency entry in [1], in [3], in assay [4], in assay [5], in assay [6] and in [8] was “inactive” each time. The Potency result in assay [9], in assay [10], in assay [18], in assay [16], in [14] and in [19] was “inactive” throughout. Also, the Potency result in assay [17] and in assay [15] was “inactive” each time. Moreover, the Potency is 23.7 µM (active) in assay [2] and 15 µM (active) in assay [7]. Also, the outcome in assay [20] was inactive.

As for `O=C1CCC(=O)O1`, the Potency result in assay [1], in [2], in assay [3], in assay [4], in assay [5] and in [6] was “inactive” throughout. Besides, the Potency result in assay [7], in [8], in assay [9], in assay [10], in [11] and in assay [12] was “inactive” throughout. The Potency result in assay [13], in assay [14], in assay [19] and in assay [15] was “inactive” in each case.
